Experimental data reported in PubChem BioAssay (NCI).
Compounds without any hit were thinned out: in the full panel of roughly 83,000, 20% have a hit.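 In brief: 96-well plates, 48 h treatment, single concentration, percent growth endpoint.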 The source made the active and inactive calls. Rule for the calls: active = growth percent below 10; inactive = the rest.

What follows are molecules tested on HS 578T breast (assay: NCI-60 one-dose screen, 48 h (100 = growth as untreated, 0 = no growth, -100 = all killed)). Conditions: 10 µM unless noted.
In the case of CSc1ccc(-c2n[nH]nc2-c2cc3ccccc3s2)cc1, the growth is reported as 58.5% (inactive).
Clc1ccc2c(NCCCNc3nc(-n4ccnc4)nc4ccccc34)ccnc2c1 was tested, and the growth was 84.6% (inactive).
In the case of CN1CCN(c2nc(NCCCNc3ccnc4cc(Cl)ccc34)c3ccccc3n2)CC1, the growth is reported as 79.5% (inactive).
For CN(C)c1ccc(NC(=O)c2ccc(/C=C/C(=O)c3ncc[nH]3)cc2)cc1, the growth was 88.1% (inactive).
With COc1ccc(S(=O)(=O)N2CCCCC2)cc1NC(=O)c1[nH]c(C)c2c1CCCCC2=O the growth was 15.4% (inactive).
For CCn1c(O)c(/C=N/NC(=O)C(C)c2ccc(CC(C)C)cc2)sc1=S (stereo unspecified), the growth was 17.8% (inactive).
With Cc1nn(-c2cc(=O)[nH]c3ccc(Cl)cc23)c(N)c1C#N the growth was 103% (inactive).
O=C1/C(=C(/c2ccccc2)N2CCOCC2)Cc2ccccc21 was tested, and the growth was 5.18% (active).
O=C(COc1cccc(/C=C2\COc3ccccc3C2=O)c1)Nc1nccs1 was tested, and the growth was -6.5% (active).
CCN=C1C=CC(=C(c2ccc(N)cc2)c2ccc(N(CC)CC)c(C)c2)C=C1 was tested, and the growth was -24.6% (active).
For O=C(C(=O)c1ccc2c(c1)OCO2)c1ccc2c(c1)OCO2, the growth was 96.3% (inactive).
With COc1ccc(/C=C2\Oc3cc(OCCCCN4CCCC4)ccc3C2=O)cc1 the growth was 90.9% (inactive).
With COc1cc(-c2nn(-c3ccc(Br)cc3)cc2C(=O)O)ccc1O the growth was 101% (inactive).
In the case of O=c1ccccc(-c2ccc(-c3ccco3)cc2)c1O, the growth is reported as 59.3% (inactive).
For Cn1cc(C(=O)c2nc(-c3c[nH]c4ccc(Br)cc34)no2)c2cc(F)ccc21, the growth was 85% (inactive).
With COc1ccc(O)c(N=Nc2nccs2)c1 the growth was 103% (inactive).
With CCc1nc(N)nc(N)c1C#CC(C)c1cc(-c2ccnc(C)c2)c2oc(C)nc2c1 (stereo unspecified) the growth was 26.4% (inactive).
In the case of CC(=O)Nc1ccc(-n2c(O)c(/C=N/NC(=O)Cc3ccccc3Nc3c(Cl)cccc3Cl)sc2=S)cc1, the growth is reported as 92.5% (inactive).
For O=Nc1c(O)c(Cl)cc2ccccc12, the growth was 89.4% (inactive).
In the case of FC(F)(F)c1ccc(-c2cn3nc(-c4c[nH]c5ccc(Br)cc45)sc3n2)cc1, the growth is reported as 89.1% (inactive).
Cn1cc(-c2nonc2-c2c[nH]c3ccccc23)c2cccnc21 was tested, and the growth was 36.1% (inactive).
With Cn1cc(-c2nonc2-c2cn(C)c3ccc(F)cc23)c2ccccc21 the growth was 3.84% (active).
With Brc1ccc(-c2csc(Nc3ccccn3)n2)cc1 the growth was 114% (inactive).
In the case of Clc1ccc2c(NCCNc3nc(N4CCOCC4)nc4ccccc34)ccnc2c1, the growth is reported as -13.9% (active).
COc1ccc(-c2cc(-c3ccc(Nc4ccnc5cc(Cl)ccc45)cc3)nc(N3CCOCC3)n2)cc1 was tested, and the growth was -11.4% (active).
In the case of COc1cc2c(cc1-c1c(C)noc1C)ncc1nc(C3CCCC3)n([C@H](C)COC(F)F)c12, the growth is reported as 11% (inactive).
In the case of CCOc1cc2ncc(C#N)c(Nc3ccc(OCc4cccc(F)c4)c(Cl)c3)c2cc1NC(=O)CCCCC1CCSS1 (stereo unspecified), the growth is reported as 91.3% (inactive).
For Oc1ccccc1-c1nnc(CNc2ccc(Cl)cc2)o1, the growth was 57.6% (inactive).
For COc1cc2c(cc1-c1c(C)noc1C)ncc1nc(C3CCCCC3)n([C@H](C)COC(F)F)c12, the growth was 18.9% (inactive).
COc1cc(/C=C/C(=O)Nc2cccnc2Nc2ccc(F)cc2)cc(OC)c1OC was tested, and the growth was 99.4% (inactive).
Cn1c(NCCc2ccc(O)c(O)c2)nc2c1c(=O)n(Cc1ccc(Cl)c(Cl)c1)c(=O)n2C was tested, and the growth was 75.6% (inactive).
In the case of Cc1ccc(C2=NN3C(C2)c2cc(Br)ccc2OC32CCN(Cc3ccccc3)CC2)o1 (stereo unspecified), the growth is reported as 92% (inactive).
With O=C1/C(=C/C(Cl)=C/c2ccccc2)SC(=S)N1CCc1ccc(O)cc1 the growth was 37.5% (inactive).
In the case of NC(=O)c1cc(Br)ccc1NC(=O)/C=C/c1ccccc1, the growth is reported as 16.3% (inactive).
With CC(O)CN(CC(C)O)c1ccc2c(c1)Cc1cc([N+](=O)[O-])ccc1-2 (stereo unspecified) the growth was 95.8% (inactive).
For C=C1C(=O)O[C@H]2[C@H]1CC/C(COC(=O)c1cc3cc(OC)ccc3[nH]1)=C\CC[C@@]1(C)O[C@@H]21, the growth was -3.89% (active).
COc1cc(C(=O)/C=C/c2cccnc2Nc2ccc(Cl)cc2)cc(OC)c1OC was tested, and the growth was 29.4% (inactive).
O=c1cc(CSc2nnc(SCc3cc(=O)oc4c3ccc3ccccc34)o2)c2ccc3ccccc3c2o1 was tested, and the growth was 94.2% (inactive).

The molecules below were run on NCI/ADR-RES ovarian in the same assay as above. Conditions: 10 µM unless noted.
With CSc1ccc(-c2n[nH]nc2-c2cc3ccccc3s2)cc1 the growth was 22.8% (inactive).
For Clc1ccc2c(NCCCNc3nc(-n4ccnc4)nc4ccccc34)ccnc2c1, the growth was 101% (inactive).
With CN1CCN(c2nc(NCCCNc3ccnc4cc(Cl)ccc34)c3ccccc3n2)CC1 the growth was 96.3% (inactive).
In the case of CN(C)c1ccc(NC(=O)c2ccc(/C=C/C(=O)c3ncc[nH]3)cc2)cc1, the growth is reported as 64% (inactive).
In the case of COc1ccc(S(=O)(=O)N2CCCCC2)cc1NC(=O)c1[nH]c(C)c2c1CCCCC2=O, the growth is reported as 28.3% (inactive).
CCn1c(O)c(/C=N/NC(=O)C(C)c2ccc(CC(C)C)cc2)sc1=S (stereo unspecified) was tested, and the growth was 5.41% (active).
With Cc1nn(-c2cc(=O)[nH]c3ccc(Cl)cc23)c(N)c1C#N the growth was 97.4% (inactive).
O=C1/C(=C(/c2ccccc2)N2CCOCC2)Cc2ccccc21 was tested, and the growth was -33.1% (active).
O=C(COc1cccc(/C=C2\COc3ccccc3C2=O)c1)Nc1nccs1 was tested, and the growth was 45.6% (inactive).
With CCN=C1C=CC(=C(c2ccc(N)cc2)c2ccc(N(CC)CC)c(C)c2)C=C1 the growth was 67.7% (inactive).
O=C(C(=O)c1ccc2c(c1)OCO2)c1ccc2c(c1)OCO2 was tested, and the growth was 117% (inactive).
In the case of COc1ccc(/C=C2\Oc3cc(OCCCCN4CCCC4)ccc3C2=O)cc1, the growth is reported as 95.1% (inactive).
In the case of COc1cc(-c2nn(-c3ccc(Br)cc3)cc2C(=O)O)ccc1O, the growth is reported as 104% (inactive).
In the case of O=c1ccccc(-c2ccc(-c3ccco3)cc2)c1O, the growth is reported as 12% (inactive).
Cn1cc(C(=O)c2nc(-c3c[nH]c4ccc(Br)cc34)no2)c2cc(F)ccc21 was tested, and the growth was 94.1% (inactive).
For COc1ccc(O)c(N=Nc2nccs2)c1, the growth was 53.6% (inactive).
For CCc1nc(N)nc(N)c1C#CC(C)c1cc(-c2ccnc(C)c2)c2oc(C)nc2c1 (stereo unspecified), the growth was 11.5% (inactive).
For CC(=O)Nc1ccc(-n2c(O)c(/C=N/NC(=O)Cc3ccccc3Nc3c(Cl)cccc3Cl)sc2=S)cc1, the growth was 101% (inactive).
O=Nc1c(O)c(Cl)cc2ccccc12 was tested, and the growth was 72.2% (inactive).
FC(F)(F)c1ccc(-c2cn3nc(-c4c[nH]c5ccc(Br)cc45)sc3n2)cc1 was tested, and the growth was 96% (inactive).
For Cn1cc(-c2nonc2-c2c[nH]c3ccccc23)c2cccnc21, the growth was 13% (inactive).
In the case of Cn1cc(-c2nonc2-c2cn(C)c3ccc(F)cc23)c2ccccc21, the growth is reported as 4.44% (active).
Brc1ccc(-c2csc(Nc3ccccn3)n2)cc1 was tested, and the growth was 74% (inactive).
In the case of Clc1ccc2c(NCCNc3nc(N4CCOCC4)nc4ccccc34)ccnc2c1, the growth is reported as 47.9% (inactive).
In the case of COc1ccc(-c2cc(-c3ccc(Nc4ccnc5cc(Cl)ccc45)cc3)nc(N3CCOCC3)n2)cc1, the growth is reported as 20.8% (inactive).
With COc1cc2c(cc1-c1c(C)noc1C)ncc1nc(C3CCCC3)n([C@H](C)COC(F)F)c12 the growth was 35.5% (inactive).
For CCOc1cc2ncc(C#N)c(Nc3ccc(OCc4cccc(F)c4)c(Cl)c3)c2cc1NC(=O)CCCCC1CCSS1 (stereo unspecified), the growth was 101% (inactive).
In the case of Oc1ccccc1-c1nnc(CNc2ccc(Cl)cc2)o1, the growth is reported as 13.4% (inactive).
For COc1cc2c(cc1-c1c(C)noc1C)ncc1nc(C3CCCCC3)n([C@H](C)COC(F)F)c12, the growth was 38.2% (inactive).
With COc1cc(/C=C/C(=O)Nc2cccnc2Nc2ccc(F)cc2)cc(OC)c1OC the growth was 101% (inactive).
Cn1c(NCCc2ccc(O)c(O)c2)nc2c1c(=O)n(Cc1ccc(Cl)c(Cl)c1)c(=O)n2C was tested, and the growth was 77.3% (inactive).
Cc1ccc(C2=NN3C(C2)c2cc(Br)ccc2OC32CCN(Cc3ccccc3)CC2)o1 (stereo unspecified) was tested, and the growth was 94% (inactive).
In the case of O=C1/C(=C/C(Cl)=C/c2ccccc2)SC(=S)N1CCc1ccc(O)cc1, the growth is reported as 9.23% (active).
With NC(=O)c1cc(Br)ccc1NC(=O)/C=C/c1ccccc1 the growth was 11% (inactive).
In the case of CC(O)CN(CC(C)O)c1ccc2c(c1)Cc1cc([N+](=O)[O-])ccc1-2 (stereo unspecified), the growth is reported as 92.9% (inactive).
For C=C1C(=O)O[C@H]2[C@H]1CC/C(COC(=O)c1cc3cc(OC)ccc3[nH]1)=C\CC[C@@]1(C)O[C@@H]21, the growth was -0.39% (active).
COc1cc(C(=O)/C=C/c2cccnc2Nc2ccc(Cl)cc2)cc(OC)c1OC was tested, and the growth was 3.59% (active).
For O=c1cc(CSc2nnc(SCc3cc(=O)oc4c3ccc3ccccc34)o2)c2ccc3ccccc3c2o1, the growth was 94.4% (inactive).
